Measured values reported in PMC4336329 (PLoS ONE, 2015).
In all, about 310,000 compounds went through this assay and about 2,200 (0.71%) showed an effect of 50% or more. The effect is printed as a negative number. Many of the other results were omitted from the sample, so strong results are more common in it than they were.

The compounds below were run against human ether-à-go-go-related gene (hERG) potassium channel (human, UniProt Q12809) (assay: primary screen, population patch clamp on CHO cells stably expressing hERG; higher = less effect of the substance).
Chain of human ether-à-go-go-related gene (hERG) potassium channel (Q12809 whole entry, looked up): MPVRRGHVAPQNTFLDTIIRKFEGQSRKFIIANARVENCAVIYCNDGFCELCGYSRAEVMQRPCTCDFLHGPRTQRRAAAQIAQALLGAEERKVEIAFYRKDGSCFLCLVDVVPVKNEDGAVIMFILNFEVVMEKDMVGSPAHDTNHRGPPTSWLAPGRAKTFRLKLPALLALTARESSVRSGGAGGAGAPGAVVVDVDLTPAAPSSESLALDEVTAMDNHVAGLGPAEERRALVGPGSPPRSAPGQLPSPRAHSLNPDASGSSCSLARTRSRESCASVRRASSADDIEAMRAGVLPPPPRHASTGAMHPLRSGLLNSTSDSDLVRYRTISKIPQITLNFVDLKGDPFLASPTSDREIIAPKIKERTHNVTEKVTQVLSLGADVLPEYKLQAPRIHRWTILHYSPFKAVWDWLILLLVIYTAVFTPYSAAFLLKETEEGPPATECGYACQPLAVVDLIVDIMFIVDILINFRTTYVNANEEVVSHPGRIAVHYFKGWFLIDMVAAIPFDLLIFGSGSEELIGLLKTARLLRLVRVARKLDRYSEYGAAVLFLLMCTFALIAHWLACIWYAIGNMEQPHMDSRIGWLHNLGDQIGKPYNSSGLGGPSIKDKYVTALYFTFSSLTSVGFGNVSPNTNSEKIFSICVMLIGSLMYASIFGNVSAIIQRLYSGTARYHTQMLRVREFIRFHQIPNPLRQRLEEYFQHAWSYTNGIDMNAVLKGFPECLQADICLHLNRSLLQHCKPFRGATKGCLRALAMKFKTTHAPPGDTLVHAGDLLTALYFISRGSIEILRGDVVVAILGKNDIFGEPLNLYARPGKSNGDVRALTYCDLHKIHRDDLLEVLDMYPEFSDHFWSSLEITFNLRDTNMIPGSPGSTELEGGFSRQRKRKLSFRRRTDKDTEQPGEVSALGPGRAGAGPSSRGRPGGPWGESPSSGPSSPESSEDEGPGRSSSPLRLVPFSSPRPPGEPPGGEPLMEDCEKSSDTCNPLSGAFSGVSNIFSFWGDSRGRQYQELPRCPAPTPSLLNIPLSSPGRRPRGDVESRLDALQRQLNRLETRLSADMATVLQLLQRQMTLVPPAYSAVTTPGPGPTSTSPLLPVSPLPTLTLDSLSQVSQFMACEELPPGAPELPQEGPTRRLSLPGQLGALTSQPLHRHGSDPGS

Compound | hERG current change (%, negative = inhibition) at 1uM [%]
CCOC(=O)CNc1c(-c2ccccc2)nc2ccc(Cl)cn12 | -27.6
COc1cc(OC)cc(C(=O)N2CCN(C(=O)COc3ccc4ccccc4c3)CC2)c1 | -4.51
COc1ccccc1Nc1nc(N)nc(CN2CCOCC2)n1 | 14.7
COc1ccc(C(=O)NCCN2CCN(C(=O)c3ccc(OC)cc3)CC2)cc1 | -22.1
CC(C)(C)n1ncc2c(=O)n(Cc3cccc(Cl)c3)cnc21 | -10.1
Cc1c(C(=O)NCc2ccccc2CN2CCCC2)oc2ccc(F)cc12 | -57.4
COc1ccc(C(=O)N2CCN(C3CCCCC3)CC2)cc1OC.O=C(O)C(=O)O | -74.2
O=C(CCc1nnc2n(CCc3ccccc3)c(=O)c3ccccc3n12)NCCCN1CCCCC1 | -9.25
CC1CN(CCCOc2ccc([N+](=O)[O-])cc2)CC(C)O1.O=C(O)C(=O)O (stereo not shown) | -59.6
CC1CCCC(N2CCN(C(=O)c3ccc(F)cc3)CC2)C1 (stereo not shown) | -25
CCn1c(C)cc(C(=O)CSc2nnnn2C2CCCC2)c1C | -9.53
COc1ccccc1/C=C/CN1CCCC(CO)(CCc2ccccc2)C1 (stereo not shown) | -31.4
COc1ccc(NC(=O)c2ccc(S(=O)(=O)NCc3cccnc3)cc2)cc1 | -13.3
CC(=O)c1cccc(NC(=O)C2CCN(S(C)(=O)=O)CC2)c1 | 10.7
CCOC(=O)C1(Cc2ccc(Cl)cc2)CCN(C(C)Cc2ccc(O)c(OC)c2)CC1 (stereo not shown) | -7.39
CC(=O)Nc1ccc(S(=O)(=O)N2CCN(S(=O)(=O)c3ccccc3)CC2)cc1 | 10.1
CC(C)[C@H](NC(=O)N1CC(=O)Nc2ccccc21)C(=O)Nc1nccs1 | 24.4
CCCCCOc1ccc(C(C)(O)C(CN2CCOCC2)c2ccccc2)cc1 (stereo not shown) | -3.26
CCN(CC(=O)Nc1c(F)cccc1F)C(=O)/C=C/c1ccc2c(c1)OCO2 | 3.1
CC(C1CC1)N(Cc1ccccc1)C(=S)Nc1ccccc1Cl (stereo not shown) | 3.13
CCOC(=O)C1(CCOc2ccccc2)CCN(Cc2cc(OC)c(O)cc2Cl)CC1 | 7.21
CN1C(CC(O)c2ccccc2)CCCC1CC(O)c1ccccc1.Cl (stereo not shown) | -46.3
O=C(N/C(=C/c1ccc2c(c1)OCO2)C(=O)N1CCOCC1)c1cccs1 | 9.57
CCn1c(CCc2ccccc2)nnc1SCC(N)=O | 13.3
CCOC(=O)c1ccc2c(c1)n(CC)c(/C=C/Nc1ccccc1)[n+]2CC.[I-] | -86.7
COc1cccc(C(=O)OCC(=O)NC(C)CCc2ccccc2)c1O (stereo not shown) | 13.8

Compound | hERG current change (%, negative = inhibition) at 1uM [%]
CCOC(=O)c1cc2c(=O)n3ccccc3nc2n(Cc2ccccc2)c1=N | -68.9
O=S(=O)(c1ccc(Cl)cc1)N1CCN(C2CCCCCC2)CC1 | 1.61
O=C(CSc1nnc(NC(=O)c2ccc(F)cc2F)s1)NC1CC1 | 14.9
Cc1ccc(C(=O)N2NC(c3ccc(F)cc3)C3C(=O)N(c4ccc(C)c(C)c4)C(=O)C32)cc1 (stereo not shown) | 10.6
Nc1nc(N)c(N=Nc2ccc(C(=O)O)cc2)c(N)n1 | 8.04
Cc1cc(C)nc(SCc2nnc(SCC(N)=O)n2Cc2ccco2)n1 | -3.7
C=Cc1ccc2c(c1)OCCOCCOCCOCCOCCO2 | -70.2
CC(C)n1c(N2CCN(CC(=O)NCc3cccs3)CC2)nc2ccccc21 | -30.9
COc1ccc(NC(=O)C2CCCN(S(=O)(=O)c3ccc(Cl)cc3)C2)cc1OC (stereo not shown) | 10.9
OCC1(CCOc2ccccc2)CCN(Cc2cn[nH]c2-c2ccccc2)CC1 | -68.3
COc1ccc(Sc2ccc(NC(=O)c3ccccc3Cl)cc2C#N)cc1 | 8.52
CCOC(=O)C1(CCc2ccccc2)CCN(C(=O)C2CCOCC2)CC1 | -21.2
Cc1ccccc1CN1C2=NCCCN2c2ccccc21.Cl | -27.3
CC(NC(=O)COC(=O)/C=C/c1ccco1)c1ccccc1 (stereo not shown) | 8.61
O=C(c1cc2ccccc2[nH]1)N(Cc1cccnc1)CC1CCCN(C2CCCCC2)C1 (stereo not shown) | -49.6
CCCCNC(=O)C1CCC(CNS(=O)(=O)c2c(C)cc(C)cc2C)CC1 (stereo not shown) | -13.4
Cc1ccc2nc3c(cc(C(=O)NC4CCCCC4)c(=N)n3C3CCCCC3)c(=O)n2c1 | -72.7
CC(=O)c1ccc(NC(=O)/C(=C\c2ccco2)NC(=O)c2ccco2)cc1 | 4.96
CC[C@H]1CC2CN3CCc4c([nH]c5ccccc45)C(C(=O)OC)(C2)C13.Cl (stereo partly shown) | 7.18
COc1ccccc1CNn1c(-c2cccc(C)c2)nc2ccccc2c1=O | 5.72
Cc1cccc(NC(=O)CNC(=O)COc2ccc(C(=O)c3ccc(F)cc3)cc2)c1C | 1.92
COc1ccccc1Nc1nc(N)nc(CN2CCN(Cc3ccc4c(c3)OCO4)CC2)n1 | -79.8
O=C(NCCCn1ccnc1)/C(=C\c1ccc(Br)cc1)NC(=O)c1ccccc1F | -81.5
O=C(c1cc([N+](=O)[O-])ccc1N1CCOCC1)N1CCN(c2ccccc2)CC1 | 7.19
COc1ccnc2c1c(=O)n(Cc1cccc(F)c1)c(=O)n2C | 8.91
CC1(c2ccc(OC(F)F)cc2)NC(=O)N(CC(=O)Nc2ccccc2)C1=O (stereo not shown) | -26.2
